Hit rate of the full screen: of about 4,100 compounds, about 1,600 (39%) were called active. About 25% were inconclusive and are not listed. Some of the results follow. A number with no mark means an inactive call. Calls follow the shape of the dose curve; as a rule, active = well fitted inhibition curve with a large enough effect; inconclusive = small, poorly fitted or top-dose-only effect; inactive = no such curve, though single readings can be large or run the other way.
Assay: qHTS Validation assay for Inhibitors of Plasmodium falciparum Dd2 growth in vitro; also: nearly all actives have a fitted effect of over 70% in size
Details: P. falciparum Dd2 in RBCs, SYBR Green growth, 72 h; series mostly up to 28.7 µM; activity change, negative = inhibition: at the top concentration
How it was run: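 P. falciparum Dd2-infected red blood cells (2.5% hematocrit, 0.3% parasitemia) grown 72 h at 37 °C under 5% O2 with compounds in a titration, 29 uM to 0.5 nM final. Growth read as SYBR Green-1 fluorescence after ~16 h lysis; artesunate 300 nM as positive control.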
% is scaled to controls: 0 for no effect and ±100 for the full control effect; potency is read from the fitted curve at half-maximal effect.

Compound | activity change, negative = inhibition | Potency
COc1cccc(NC(=O)CN(C)C(=O)c2ccc(-c3cccc(C(F)(F)F)c3)o2)c1 |  | 0.596 µM (active)
COc1cc2c3nnc(-c4ccc(F)cc4)c-3cn(Cc3ccccc3F)c2cc1OC |  | 3.76 µM (active)
CCn1c(=N)n(CC(O)c2cccs2)c2ccccc21 (centres undefined) | -26.2% | 
COc1ccc(-c2noc(-c3cccn3CC(=O)Nc3ccccc3F)n2)cc1F |  | 4.22 µM (active)
Cc1cccc(NC(=O)Cn2c(C)cc3nc4n(c(=O)c32)CCCCC4)c1C | -16.8% | 
Cc1noc(C)c1-c1cc2cc(CN(C)C)oc2c(NCCc2ccccc2)n1 |  | 13.7 µM (active)
CCOC(=O)c1c(S(=O)(=O)N2CCCC(C(=O)N3CCN(c4cccc(C)c4C)CC3)C2)c(C)n(C)c1C (centres undefined) |  | 1.06 µM (active)
COc1ccc(CNC[C@H]2O[C@H](Cc3cc(-c4ccc(OC)cc4)on3)CC[C@@H]2O)cc1 |  | 10.6 µM (active)
Cc1ccc(C)c(-c2cc3c(=O)n(CCNC(=O)c4ccncc4)ccn3n2)c1 | 0.395% | 
Cc1cc(C)c(S(=O)(=O)Nc2cc(-c3cn4ccccc4n3)ccc2C)cc1C | 38.2% | 
CC(C)(C)c1ccc(CN(Cc2ccccc2)C(c2ccccn2)c2nnnn2C(C)(C)C)cc1 (centres undefined) |  | 4.73 µM (active)
COc1cc2c(cc1OC)CN(c1ccc3ccccc3n1)CC2 | -25.5% | 
CC(=O)Nc1nc2ccccc2n1Cc1ccc(Cl)cc1 |  | 8.41 µM (active)
COc1ccc(Cl)cc1NC(=O)c1sc(-n2nc(C)c(Cc3ccccc3)c2C)nc1C | 28.8% | 
CC1CC(C)CN(C(=O)c2ccc3ccccc3c2)C1 (centres undefined) |  | 2.37 µM (active)
O=C(Cn1ccn2nc3c(c2c1=O)CCCCC3)NCc1ccccc1Cl | 28.4% | 
CN(C)CCNC(=O)c1cc(-c2ccccc2F)cc2c1OCCN2Cc1cccnc1 |  | 6.85 µM (active)
CC(=O)NCCNC[C@@H]1C=C(C)[C@H](Cc2nnc(-c3ccccc3)o2)C[C@H]1C(C)C |  | 17.2 µM (active)
CCn1cc(CN2CCCC(COc3ccccc3C(=O)N3CCCC3)C2)c2ccccc21 (centres undefined) |  | 8.41 µM (active)
Cc1noc(C)c1-c1cc2c(cc(-c3ccccc3)n2C)c(-c2ccnn2C)n1 |  | 8.63 µM (active)
Cc1cc(=O)n(CC(=O)Nc2ccc(C)c(F)c2)c(N2CCc3ccccc3C2)n1 | -8.95% | 
CC(=O)N1CCC(C2CCN(Cc3cc(Cl)ccc3F)C2)CC1 (centres undefined) | -23.3% | 
CC(C)c1ccccc1NC(=O)Cn1cccc1-c1nc(-c2ccccc2)no1 |  | 4.22 µM (active)
COCCNC(=O)C1COC2(CCN(C(=O)c3ccc(Cl)cc3)CC2)N1C(=O)c1ccccc1C (centres undefined) | -12.4% | 

Compound | activity change, negative = inhibition | Potency
CC1CCCCN1c1ccc(N)cc1C(N)=O (centres undefined) | 20.7% | 
CC(=O)c1sc2c(c1C)c(=O)n(-c1ccc(Cl)cc1)c(=O)n2Cc1cc(=O)n2cc(Cl)ccc2n1 |  | 7.5 µM (active)
CCOc1ccc(NC(=O)CN2C(=O)NC(C)(c3ccc(OC(F)F)cc3)C2=O)cc1 (centres undefined) |  | 9.44 µM (active)
O=C(Nc1ccc(Cl)cc1)N1CCC2(CC1)CCN(Cc1cccs1)c1ccccc1O2 |  | 8.41 µM (active)
COc1ccc(NS(=O)(=O)c2cc(NC(=O)/C=C/c3cc(OC)c(OC)c(OC)c3)ccc2N2CCCCC2)cc1 |  | 6.68 µM (active)
CC(C)c1ccccc1NC(=O)C(Cc1c[nH]c2ccccc12)NC(=O)OC(C)(C)C (centres undefined) | -18.5% | 
CCOC(=O)CCn1nc(-c2ccc(C)cc2)c2ccccc2c1=O | -3.49% | 
O=C(Nc1ccc(F)cc1F)N1CCOc2ccc(CN3CCc4ccccc4C3)cc2C1 |  | 16.8 µM (active)
COc1ccc(C(=O)N2CCC3(CC2)CC(C(C)C)=NO3)cc1 | 31.2% [at 43.1 µM] | 
COc1cccc(CN2CCc3nc(N4CCOCC4)[nH]c(=O)c3CC2)c1OC | 1.69% | 
CCCC1=[N+](CC)CCn2c(C)ccc21 | -15.7% | 
CCc1noc(-c2cn(C3CCCN(C(=O)c4ccc5c(c4)OCO5)C3)nn2)n1 (centres undefined) | -13.6% | 
CCN1CCN(c2cc(C)c3cc(NC(=O)c4ccc(Br)o4)ccc3n2)CC1 |  | 6.68 µM (active)
O=C(NCC1CC1)c1cccc(OC2CN(CC3CC=CCC3)C2)c1 (centres undefined) | -22.2% | 
CCc1ccc(CN(C(=O)c2cc3ccccc3oc2=O)C2CCS(=O)(=O)C2)cc1 (centres undefined) | 4.23% | 
CCCc1noc(-c2cccn3c(CNC(=O)c4ccccc4OCC)nnc23)n1 | -8.26% | 
CCCNC(=O)N1CC(Oc2cccc(-c3nc(-c4ccccc4)no3)c2)C1 |  | 13.3 µM (active)
N=c1ccn(Cc2ccc(Cl)c(Cl)c2)cc1 |  | 6.68 µM (active)
COc1ccc(NC(=O)c2ccc(Cl)c(S(=O)(=O)N3CCc4ccccc4C3)c2)cn1 |  | 7.5 µM (active)
CC(=O)N1CCN([C@H]2[C@@H]3OC[C@@H](O3)[C@@H](NC(=O)Nc3ccccc3)[C@@H]2O)CC1 | 7.1% [at 43.1 µM] | 
COc1cccc(NC(=O)CN(C)C(=O)c2ccc(-c3ccc(Cl)cc3)o2)c1 |  | 4.22 µM (active)
Cc1ccc(NC(=O)Cn2c(-c3ccccc3)nc(C)c(CCO)c2=O)cc1Cl |  | 10.6 µM (active)
COc1cccc(CN2CCC3(CC2)Cc2ccccc2NC3=O)c1 | -8.07% | 
Cc1ccc(Cn2nnc(C(=O)Nc3ccc(F)c(F)c3)c2N)cc1 | 6.12% | 

Compound | activity change, negative = inhibition | Potency
COc1cccc(Nc2ccc3c(n2)C(C)(C(=O)NCC2CC2)CN(C)C3)c1 (centres undefined) |  | 12.2 µM (active)
CCC(Oc1ccccc1)C(=O)Nc1cc(C(F)(F)F)ccc1N1CCOCC1 (centres undefined) |  | 7.5 µM (active)
CCNc1ncnc2sc3c(c12)CCN(Cc1ccc[nH]1)C3 | -12.8% | 
CN(Cc1ccc(-n2cccn2)cc1)CC1CCN(CCc2ccc(F)cc2)CC1 |  | 10.6 µM (active)
Cc1nn(-c2ccccc2)c2c1C(c1cccnc1)N1C=C(S(=O)(=O)N3CCCCC3)C=CC1=N2 (centres undefined) |  | 15 µM (active)
O=C(Nc1ccc([N+](=O)[O-])cc1)Nc1nc(-c2ccc(Cl)s2)cs1 |  | 2.99 µM (active)
COCCNC(=O)c1ccc(OC2CCN(C/C=C/c3ccc(F)cc3)CC2)c(Cl)c1 |  | 10.6 µM (active)
NC(=O)CN1C(=O)CO[C@H]2CN(Cc3ccc4c(c3)OCO4)C[C@H]21 | 59.2% [at 43.1 µM] | 
COc1ccc(C(=O)N2CCC(C3CCN(S(C)(=O)=O)CC3)C2)c(OC)n1 (centres undefined) | 4.48% | 
O=C(Nc1nc2c(F)cccc2s1)c1ccc(S(=O)(=O)N2CCCc3ccccc32)cc1 | 23.7% | 
N=c1ccn(Cc2c(Cl)cccc2Cl)cc1 | -15.6% | 
COc1ccc(C2c3[nH]c4ccccc4c3C[C@H]3C(=O)N(C4CCN(Cc5ccccc5)CC4)CC(=O)N23)cc1OC (some centres undefined) |  | 2.99 µM (active)
Nc1ccc2nc(-c3cccs3)[nH]c2c1 | -28.3% | 
COc1ccccc1C(=O)N1CCC2(CC1)OC(=O)N(Cc1ccccc1C#N)C2(C)c1ccccc1 (centres undefined) |  | 15 µM (active)
CSc1nnc2c3c4c(sc3c(=O)n(-c3ccccc3)n12)CC(C)(C)OC4 | 1.3% | 
CN(Cc1ccc(C2CC(=O)Nc3n[nH]c(C4CCC4)c32)o1)S(C)(=O)=O (centres undefined) | 18.7% | 
CCn1cnc2c(Nc3cc(F)cc(F)c3)nc(C#N)nc21 |  | 2.37 µM (active)
Cc1ccc(Cl)cc1NC(=O)CCn1cnc2ccccc2c1=O | 35.2% | 
C/C(=N\Nc1nc(-c2ccccc2O)nc2ccccc12)c1ccccc1 |  | 0.75 µM (active)
O=C(CN1C2=NCCCN2c2ccccc21)c1ccc(Cl)cc1Cl |  | 6.68 µM (active)
CC1=C(C(=O)Nc2ccccc2)C(c2cc(Br)ccc2F)n2ncc(C(=O)Nc3ccccc3)c2N1 (centres undefined) |  | 1.68 µM (active)
C=CCN(Cc1ccccc1OCC)C(=O)c1ccc(N(C)S(C)(=O)=O)cc1 | 4.22% | 
O=C([C@@H]1C[C@H](F)CN1C(=O)Nc1cccc(Cl)c1)N1CCCCC1 | 9.66% | 
CCc1ccc(CN(C(=O)c2nc(SC)ncc2Cl)C2CCS(=O)(=O)C2)cc1 (centres undefined) | -8.57% | 

Compound | activity change, negative = inhibition | Potency
Cn1c2ccc(F)cc2c2nnc(SCCN3CCCCC3)nc21 |  | 15 µM (active)
CCCc1noc(-c2cccn3c(CNC(=O)c4ccc(OC)cc4C)nnc23)n1 | 5.42% | 
COc1cccc(C2C3=C(N=c4s/c(=C\c5ccccc5O)c(=O)n42)c2ccccc2CC3)c1OC (centres undefined) |  | 2.99 µM (active)
N#Cc1cccc(-c2cn3c(n2)N(C(=O)CC2CCCC2)CCC3)c1 | -24.1% | 
COc1ccc(NC(=O)CN(C)C(=O)c2oc3c(ccc4ccccc43)c2C)cc1 |  | 0.531 µM (active)
O[C@]1(c2ccccc2)CCN(Cc2ccco2)C[C@H]1N1CCCC1 |  | 8.41 µM (active)
CCn1ncc(CN2CCCC23CCN(c2cc(C)nc4ccccc24)CC3)c1C |  | 5.31 µM (active)
COc1ccc2nc3oc(C(=O)NCc4cccs4)cc3cc2c1 | 1.28% | 
Cc1nn(-c2cccc(Br)c2)c(C)c1[C@@H]1C=C[C@@H](NC(=O)c2cccs2)C1 | -11.6% | 
Cc1nc(-c2c3n(c(=O)n(Cc4ccc(OC(F)(F)F)cc4)c2=O)CCCCC3)no1 | -10.2% | 
Cc1nn(C(=O)CCCC(=O)N2CCCC2c2nc(C3CCOCC3)no2)c2ccccc12 (centres undefined) | 0% | 
Cc1ccc(-c2cn3c(n2)N(C(=O)c2sc(C)nc2C)CCC3)cc1 | 22.3% | 
Cc1noc(C)c1S(=O)(=O)N1CCCN(Cc2ccncc2)C(c2ccccc2)CC(=O)NCC1 (centres undefined) |  | 7.5 µM (active)
CCOC(=O)c1cnc(-n2nc(C)cc2C)nc1NNc1nc(-c2ccccc2)cc(-c2ccccc2)n1 |  | 2.11 µM (active)
CCCC(C)N1CC2(CCN(C(=O)Cn3nc(C)cc3C)CC2)OC1=O (centres undefined) | 20.9% | 
Cc1cccn2c(=O)c3cc(C(=O)NCCc4ccc(S(N)(=O)=O)cc4)n(C)c3nc12 | 52.4% | 
COc1ccc(-n2c(/C=C(\C)O)nc(=O)c3c(C)cc(C)nc32)cc1 |  | 3.35 µM (active)
CCCc1cc(=O)oc2cc(C)cc(OCC(=O)NC3CC3)c12 |  | 4.73 µM (active)
Cc1nc2cc(F)ccc2n1C1CCN(C(=O)c2c(F)cccc2F)CC1 |  | 5.96 µM (active)
COc1cc(NC(=O)Cn2c(=O)n(CC3CCCO3)c(=O)c3ccccc32)cc(OC)c1 (centres undefined) | 13.1% | 
Cc1ccccc1Nc1nnc(SCc2cc(=O)n3ccsc3n2)s1 | 4.3% | 
COc1ccc(NC(=O)C(c2ccc(Cl)cc2)C(C)C)cn1 (centres undefined) |  | 1.88 µM (active)

Source: PubChem BioAssay AID1347416 (National Center for Advancing Translational Sciences (NCATS), 2020)
